Hits are enriched below; roughly 27% of the tested compounds scored in any of these assays.
CYP2C19 act = cytochrome P450 2C19 (human) activation | 96,000 tested, under 10 active | recombinant CYP2C19, luciferin-H EGE luminescence; stronger effect = higher value; 0 = fully inhibited enzyme, 1 = untreated enzyme | AID 1025 | activation factor at 5 µM | P33261;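 active means activation factor of at least 2 at 5 µM in the primary screen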;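 further: 0 = wells with 2.5 mM tranylcypromine and 1 = vehicle-only wells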
CYP2C9 inh = blocks human cytochrome P450 2C9 | P11712 | CYP2C9 Supersomes, luciferin-H conversion, luminescence | inhibition, % at 5 µM | 96,000 compounds, 20% hits;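 active means blocking of liver enzyme CYP2C9 beyond about 50% at 5 µM, limit read from the data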
sEH activator = increases human soluble epoxide hydrolase activity | activation, % at 2 µM | 91,000 compounds, 0.04% hits | AID 717 | P34913 | purified human sEH enzymatic activity, activator screen; in the data active means activation above about 37%
Target sequence (P34913 whole entry, looked up): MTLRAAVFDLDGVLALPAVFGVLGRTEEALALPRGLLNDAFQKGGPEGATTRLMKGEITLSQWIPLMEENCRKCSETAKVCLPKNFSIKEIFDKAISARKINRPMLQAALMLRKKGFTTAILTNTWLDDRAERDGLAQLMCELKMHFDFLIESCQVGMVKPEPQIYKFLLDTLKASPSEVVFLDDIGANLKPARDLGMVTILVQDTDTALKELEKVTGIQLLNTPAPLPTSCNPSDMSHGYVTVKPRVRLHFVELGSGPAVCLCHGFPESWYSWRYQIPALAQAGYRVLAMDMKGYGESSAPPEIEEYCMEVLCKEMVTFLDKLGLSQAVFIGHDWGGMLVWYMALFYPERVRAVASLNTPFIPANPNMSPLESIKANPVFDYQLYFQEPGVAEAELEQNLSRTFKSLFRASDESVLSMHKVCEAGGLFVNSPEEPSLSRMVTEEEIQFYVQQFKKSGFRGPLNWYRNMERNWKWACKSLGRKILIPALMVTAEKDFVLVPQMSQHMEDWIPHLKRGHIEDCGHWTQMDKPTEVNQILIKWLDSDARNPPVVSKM
sEH inhibitor = soluble epoxide hydrolase (human) inhibition | P34913 | recombinant human sEH enzymatic activity assay | inhibition, % at 2 µM | 91,000 compounds, 0.34% hits | AID 707; in the data active means inhibition above about 80%
CYP2C9 activ = CYP2C9 (human) activation; P11712; 96,000 compounds, 1.4% hits; recombinant CYP2C9, luciferin-H conversion, luminescence; stronger effect = higher value; factor 1 = untreated enzyme, 0 = blocked; activation factor at 5 µM;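 active means activation factor of 2 or more for CYP2C9 at a 5 µM dose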;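 further: 0 = sulfaphenazole-blocked wells and 1 = vehicle-only wells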
CYP2C19 inhib = blocks human cytochrome P450 2C19 | P33261 | CYP2C19 Supersomes, luciferin-H EGE luminescence, 30 min | inhibition, % at 5 µM | 96,000 compounds, 21% hits;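 active means CYP2C19 inhibition above a set limit at 5 µM in the primary screen, cut at about 50% in these data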;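 further: plate controls were negative control wells for no effect and 2.5 mM tranylcypromine positive control for full effect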
* hit, by the source's call; · = no result given.

SMILES | CYP2C19 act | CYP2C9 inh | sEH activator | sEH inhibitor | CYP2C9 activ | CYP2C19 inhib
COc1ccccc1CN1CCN(C(CC(C)C)c2nnnn2Cc2cccs2)CC1 (stereo unspecified) | 0.1 | 58* | · | · | 0.4 | 92*
O=C(NNC(=O)c1sccc1-n1cccc1)c1cccc(Cl)c1 | 0.9 | 11 | -18 | 20 | 0.9 | 14
O=C1CS/C(=C\[N+](=O)[O-])N1c1ccc(OC(F)(F)F)cc1 | 0.6 | -3 | -2 | 4 | 1 | 38
COc1ccc(C2c3c(-c4ccccc4O)n[nH]c3C(=O)N2CCc2ccc(OC)c(OC)c2)cc1 (stereo unspecified) | 0.1 | 96* | · | · | 0 | 86*
CC1CCCC(NC(=O)CN(C)S(=O)(=O)c2cccc3cccnc23)C1C (stereo unspecified) | 0.4 | -114 | -13 | 11 | 2.1* | 59*
CCc1nnc(NC(=O)C2CCCN(S(=O)(=O)c3ccccc3)C2)s1 (stereo unspecified) | 0.4 | 18 | 0 | 0 | 0.8 | 64*
CCOC(=O)c1ccc(NC(=O)CC2C(=O)N(c3ccc(F)cc3)C(=O)N2CCCOC)cc1 (stereo unspecified) | 0.6 | 49 | 12 | -13 | 0.5 | 36
COc1cccc(CNc2cc(CSc3ccc(Cl)cc3)nc(C)n2)c1 | 0.1 | 96* | -7 | 6 | 0 | 94*
Nc1ccc2nc(-c3ccc(Cl)cc3)[nH]c2c1 | 0.4 | 48 | -7 | 11 | 0.5 | 59*
CCN(CC)c1ccc(NC(=O)Nc2ccccc2C(F)(F)F)cc1 | 0.8 | 2 | -10 | 10 | 1 | 17
COc1cc(OC)c(CN2CCN(c3ccc(F)cc3)CC2)cc1Br | 0.2 | 11 | · | · | 0.9 | 78*
Cn1ncc(N=Cc2ccc([N+](=O)[O-])cc2)c1C(=O)N1CCOCC1 | 1.3 | -33 | 5 | -3 | 1.3 | -26
O=C(Nc1cc(Cl)cc(Cl)c1)C1CCC(=O)N1Cc1ccccc1Cl (stereo unspecified) | 0 | 91* | -4 | 6 | 0.1 | 96*
C=CCN1C(=O)CSc2ccc(C(=O)OCC)cc21 | 0.9 | 13 | 20 | -21 | 0.9 | 13
COc1ccc(CNC(=O)c2ccc(NC(=O)C3CCCO3)cc2)cc1 (stereo unspecified) | 1 | 6 | · | · | 0.9 | -1
O=C(Nc1cc(C(F)(F)F)ccc1N1CCOCC1)c1ccccc1 | 0.4 | 11 | -3 | 4 | 0.9 | 64*
COC(=O)c1ccc(Oc2coc3cc(OCc4cnn(-c5ccccc5)c4)ccc3c2=O)cc1 | 0.9 | 10 | 6 | -5 | 0.9 | 11
[O-]/[N+](=C\c1ccncc1)c1ccccc1 | 0.8 | 19 | · | · | 0.8 | 21
CC(C)OCCCNC(=O)c1ccncc1 | 0.1 | 75* | · | · | 0.2 | 89*
CC(C)(C)NC(=O)C1Cc2ccccc2CN1C(=O)Nc1cccc(Cl)c1 (stereo unspecified) | 0.6 | 31 | 8 | -10 | 0.7 | 41
Cc1ccc(O)c(-c2cc(-c3ccccc3C)[nH]n2)c1 | 0.2 | 98* | -6 | 11 | 0 | 82*
COc1cccc(C(=O)Oc2cc(-c3ccccc3)no2)c1 | 1 | 6 | 7 | -6 | 0.9 | -3
FCCCOc1ccc(-c2nccc(-c3ccc(Cl)cc3)n2)cc1 | 0.9 | 44 | 1 | 2 | 0.6 | 10
CCOC(=O)c1cccnc1SCC(=O)NCc1ccccc1 | 0 | 92* | 18 | -18 | 0.1 | 98*
COCc1nnc(NS(=O)(=O)c2ccccc2)s1 | 1.1 | 31 | -1 | 1 | 0.7 | -12
c1ccc(CCn2nnnc2C(c2cccnc2)N2CCN(c3ccccc3)CC2)cc1 (stereo unspecified) | 0.2 | 73* | · | · | 0.3 | 81*
CCOc1ccccc1N1CCN(C(=O)Nc2cccc(Cl)c2)CC1 | 0.6 | -27 | -32 | 32 | 1.3 | 45
O=C(NC1CCCCC1)NC1CC2CCCC(C1)N2C1CCCC1 (stereo unspecified) | · | · | -30 | 32 | · | ·
N#Cc1cc2c(nc1SCc1ccccc1)CCC2 | · | · | 11 | -7 | · | ·
CSCCc1nc(SCC(=O)Nc2nnc(C)s2)[nH]c1C | 1 | 1 | -23 | 20 | 1 | -4
